# According to the supplement of paper PMC6522484:
# ± gives the standard deviation of the averaged measurements.
# Key:
# DLD1 [1] = assay: cell viability (CellTiter-Glo) relative to plate median (fraction of plate median); higher = more viable cells; details: 5 µM; treatment time 24 h; reporter: 7TFP
# Method in brief: (§1)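 On parallel plates, a Tecan F500 reader recorded either firefly luciferase or CellTiterGlo luminescence. The plates held colorectal cancer cells stably transduced with lentiviral TCF/Wnt firefly luciferase reporters (7TFP or TCF4/Wnt), seeded in 384-well format and treated 24 h later with library compounds at a final 5 µM for 24 h. Per-well signals were normalised to the plate median (webcellHTS2, additive, no log transformation), and two independent replicates were averaged.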
# HCT116 = assay: as above; details: 5 µM; treatment time 24 h; reporter: TCF4/Wnt
# Method in brief: as §1
# SW480 [2] = assay: as above; details: 5 µM; treatment time 24 h; reporter: 7TFP
# Method in brief: as §1
# DLD1 [3] = assay: TCF/Wnt firefly luciferase reporter signal relative to plate median (fraction of plate median); higher = higher Wnt reporter signal; details: 5 µM; treatment time 24 h; reporter: 7TFP
# Method in brief: as §1
# SW480 [4] = assay: as above; details: 5 µM; treatment time 24 h; reporter: 7TFP
# Method in brief: as §1
Compound,cell viability (DLD1 [1]),cell viability (HCT116),cell viability (SW480 [2]),TCF/Wnt firefly luciferase reporter signal (DLD1 [3]),TCF/Wnt firefly luciferase reporter signal (SW480 [4])
Clc1ccc(COC(Cn2ccnc2)c2ccc(Cl)cc2Cl)c(Cl)c1 (stereo not given),0.964 ± 0.042,1.01 ± 0.014,0.973 ± 0.0099,1.04 ± 0.11,1.04 ± 0.12
COc1cccc2c1C(=O)c1c(O)c3c(c(O)c1C2=O)CC(O)(C(C)O)CC3OC1CC(NC=O)C(O)C(C)O1 (stereo not given) [Baumycin C2],1.02 ± 0.035,1.005 ± 0.0071,1 ± 0.036,1.17 ± 0.12,1.05 ± 0.014
CCCCCC(=O)Cc1cc(O)cc(O)c1C(=O)Oc1cc(CC(=O)CCCCC)c(C(=O)O)c(OC)c1,0.992 ± 0.04,1.01 ± 0.018,0.966 ± 0.012,1.07 ± 0.15,1.14 ± 0.035
CC1=CC2C(C(C)C)CCC(C)(O)C2CC1 (stereo not given),0.97 ± 0.036,0.929 ± 0.011,0.969 ± 0.013,1.02 ± 0.11,0.957 ± 0.025
O=C(O)CN(CCN(CC(=O)O)CC(=O)O)CC(=O)O.[Na+].[Na+].[Na+],0.914 ± 0.021,0.948 ± 0.088,1.01 ± 0.035,1.02 ± 0.12,1.11 ± 0.13
CN1CCC[C@@H]1CCO[C@](C)(c1ccccc1)c1ccc(Cl)cc1,0.982 ± 0.096,0.917 ± 0.018,1.05 ± 0.042,0.913 ± 0.19,0.87 ± 0.041
CCC[C@@H]1C[C@@H](C(=O)N[C@@H]([C@H]2O[C@H](SC)[C@H](O)[C@@H](O)[C@H]2O)[C@@H](C)O)N(C)C1,1.05 ± 0.12,1.03 ± 0.021,1.035 ± 0.0071,0.934 ± 0.015,1.04 ± 0.083
COc1ccccc1N1CCN(CCCNc2cc(=O)n(C)c(=O)n2C)CC1,0.938 ± 0.037,0.885 ± 0.018,0.93 ± 0.025,1.03 ± 0.05,0.953 ± 0.081
O=c1[nH]cc(F)c(=O)[nH]1,1.03 ± 0.083,0.905 ± 0.054,1.11 ± 0.014,1.01 ± 0.13,0.9685 ± 0.0064
CC(=O)N[C@@H](Cc1c[nH]c2ccccc12)C(=O)O,0.953 ± 0.0014,0.955 ± 0.093,0.985 ± 0.021,0.905 ± 0.1,0.961 ± 0.016
COC(=O)CC[C@@H](C)[C@H]1CC[C@H]2[C@@H]3CC[C@@H]4C[C@H](O)CC[C@]4(C)[C@H]3C[C@H](O)[C@]12C,0.964 ± 0.065,1.02 ± 0.097,0.944 ± 0.018,0.955 ± 0.079,0.875 ± 0.061
CN(C)CCCN1c2ccccc2Sc2ccc(C(F)(F)F)cc21,1.07 ± 0.17,0.993 ± 0.081,1.04 ± 0.028,0.957 ± 0.034,0.959 ± 0.17
CC1CCC2(OC1)OC1CC3C4CCC5C[C@@H](O)CCC5(C)C4=CCC3(C)C1[C@@H]2C (stereo partly drawn) [3beta-HYDROXYISOALLOSPIROST-9(11)-ENE],1.02 ± 0.021,0.997 ± 0.12,0.973 ± 0.052,1.02 ± 0.11,1.01 ± 0.016
COC(=O)C[C@H]1C(C)(C)[C@@H](OC(C)=O)[C@@H]2CC3=C4CC(=O)O[C@@H](c5ccoc5)[C@]4(C)CC[C@@H]3[C@@]1(C)C2=O,0.9945 ± 0.0078,1.045 ± 0.0071,0.963 ± 0.018,0.993 ± 0.067,0.95 ± 0.041
COc1cc(OC)c2c(OC)c(-c3ccc4c(c3)OCO4)c(=O)oc2c1,1.04,1.08 ± 0.05,1.01 ± 0.061,0.804 ± 0.36,0.867 ± 0.34
CC(=O)NCC(=O)c1c[nH]c2ccccc12 [N-Acetyl-beta-oxotryptamin],1.02 ± 0.048,0.983 ± 0.095,0.982 ± 0.013,1.11 ± 0.085,0.932 ± 0.052
N[C@H]1Cc2ccc(cc2)C(=O)[C@@H]2C[C@@H](O)CN2C1=O [cyclo(4-hydroxyprolyl-phenylalanyl)],0.951 ± 0.023,0.907 ± 0.16,0.956 ± 0.016,0.915 ± 0.18,1.03 ± 0.028
C#C[C@]1(O)CC[C@H]2[C@@H]3CCC4=CCCC[C@@H]4[C@H]3CC[C@@]21C,1 ± 0.094,1.04 ± 0.021,0.97 ± 0.0085,1.02 ± 0.033,0.905 ± 0.042
CCCCCCOc1ccccc1C(N)=O,0.9695 ± 0.0078,0.954,0.962 ± 0.041,1.09 ± 0.21,1.11 ± 0.13
NS(=O)(=O)c1ccc(S(=O)(=O)Nc2cccc3c(Cl)c[nH]c23)cc1 [indisulam],1.04 ± 0.028,0.747 ± 0.07,0.926 ± 0.0028,1.17 ± 0.014,1.1 ± 0.15
CC(C)c1cccc(=O)c(O)c1,1.11 ± 0.13,1.07 ± 0.042,1.1 ± 0.021,1.03 ± 0.073,0.985 ± 0.064
CN1CCN(CCCN2c3ccccc3Sc3ccc(Cl)cc32)CC1,1.02 ± 0.13,0.941 ± 0.098,1.09 ± 0.064,1.03 ± 0.054,0.929 ± 0.042
C=C[C@@]1(C)CC(=O)[C@@]2(O)[C@](C)(O1)[C@@H](O)[C@@H](O)C1C(C)(C)CC[C@H](O)[C@@]12C (stereo not given in full),0.9975 ± 0.0035,0.96 ± 0.051,1.02 ± 0.014,0.923 ± 0.042,0.976 ± 0.13
CC(=O)O[C@@H]1CC2C(C)(C)[C@H](O)C[C@H](O)[C@@]2(C)C2CC[C@]3(C)C(=CC(=O)O[C@@H]3c3ccoc3)[C@]21C (stereo not given in full),0.961 ± 0.098,0.982 ± 0.097,0.982 ± 0.011,1.07 ± 0.099,0.948 ± 0.088
CN1CCN(C(c2ccccc2)c2ccccc2)CC1,1.04 ± 0.021,0.953 ± 0.018,1.07 ± 0.028,0.977 ± 0.12,1.01 ± 0.12
COc1ccc(-c2coc3cc(O)ccc3c2=O)cc1,1.01 ± 0.071,1.01 ± 0.15,0.9355 ± 0.00071,0.998 ± 0.046,0.972 ± 0.069
CCC(=O)O[C@@H]1[C@@H](OC2C(C)/C=C/C(=O)OC(C)C(CO[C@@H]3O[C@H](C)[C@@H](OC(=O)CC)[C@@H](OC)[C@H]3OC)C3OC3/C=C/C(=O)C(C)(O)CC2C)O[C@@H](C)C[C@H]1OC (stereo not given in full) [Chalcomycin B],1.04 ± 0.014,1.06 ± 0.064,1.11 ± 0.071,1.14 ± 0.12,0.972 ± 0.2
COc1ccc(-c2cc(=O)c3c(OC)c(OC)c(OC)c(OC)c3o2)cc1OC,0.9 ± 0.064,0.914 ± 0.059,1.04 ± 0.067,0.951 ± 0.034,0.992 ± 0.011
CC(=O)/C(=C\c1ccccc1)CC(=O)O,0.984 ± 0.037,1.03 ± 0.047,1 ± 0.05,0.894 ± 0.0085,0.996 ± 0.02
CC1(C)O[C@H]2[C@H](O)C[C@](O)(C(N)=O)C[C@H]2O1,1.08 ± 0.035,1.17 ± 0.15,1.09 ± 0.021,1.07 ± 0.15,0.916 ± 0.055
